Our source for the parasite growth remaining, % of DMSO control (lower = more inhibition) values is PubChem BioAssay (NCATS).

Molecules are shown by their SMILES. Several values for one entry are separate records, joined by “and”; a condition that tells them apart may be missing. Equal entries are not always repeated. Non-standard residues stand in square brackets, D forms with d. Residues, ends and D or L forms follow the SMILES beside them. *: point of attachment. Nva = CCC[C@H](N)C(=O)O; Cbz = O=C(OCc1ccccc1)*

This test can be described thus: qHTS profiling of the MIPE4 collection as inhibitors of Plasmodium falciparum (DD2) proliferation (AID 743345). The note with it: P. falciparum Dd2 in erythrocytes, SYBR Green DNA, 72 h; at 28.5 µM (top of the series) unless noted. Put shortly:
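Erythrocytes infected with P. falciparum (0.3% parasitemia, 2.5% hematocrit) incubated with compounds 72 h at 37 C, 5% CO2. Lysis with saponin/Triton buffer containing SYBR Green I, overnight at room temperature in the dark; DNA fluorescence (485/535 nm) normalised to 0.29 uM artemisinin and DMSO.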
In the case of `CC(Oc1ccc(O)cc1)(P(=O)(O)O)P(=O)(O)O`, the parasite growth remaining, % of DMSO control (lower = more inhibition) was found to be 101%.

For `CNC(=O)c1ccc(Nc2cc(Nc3ccccc3S(=O)(=O)C(C)C)c3cc[nH]c3n2)nc1`, the parasite growth remaining, % of DMSO control (lower = more inhibition) was determined as 11.9%.

With `O=[N+]([O-])c1cn2c(n1)OC[C@@H](OCc1ccc(OC(F)(F)F)cc1)C2`, the parasite growth remaining, % of DMSO control (lower = more inhibition) was 99.7% and 101%.

For the molecule `O=C(c1ccc(F)cc1)N1CCC[C@H](c2nc(-c3ccc(F)cc3)no2)C1`, the parasite growth remaining, % of DMSO control (lower = more inhibition) turned out to be 94.6%.

On to `CCN(CC)CCNC(=O)c1c(C)[nH]c(C=C2C(=O)Nc3ccc(F)cc32)c1C`, for which the parasite growth remaining, % of DMSO control (lower = more inhibition) turned out to be 7.72% [at 57.5 µM].

Consider `CCN(CC)Cc1ccc2cc(COC(=O)Nc3ccc(C(=O)NO)cc3)ccc2c1`, for which the parasite growth remaining, % of DMSO control (lower = more inhibition) amounted to 6.93%.

For the molecule `Cc1cn([C@@H]2O[C@H](CO)[C@@H](O)[C@H]2F)c(=O)[nH]c1=O`, the parasite growth remaining, % of DMSO control (lower = more inhibition) stood at 94.7%.

Regarding `Cc1[nH]c(C=C2C(=O)Nc3ccccc32)c(C)c1CCC(=O)O`, the parasite growth remaining, % of DMSO control (lower = more inhibition) worked out at 176%.

On to `N#CC(=C(O)c1ccc(Cl)cc1Cl)c1nc2cc(Cl)ccc2c(=O)[nH]1`, for which the parasite growth remaining, % of DMSO control (lower = more inhibition) was 99.7%.

For `CC(C)[C@H](CO)Nc1nc(Nc2cccc(Cl)c2)c2ncn(C(C)C)c2n1`, the parasite growth remaining, % of DMSO control (lower = more inhibition) came out at 21.1%.

On to `C=Cc1c(C)c2cc3nc(cc4[nH]c(cc5nc(cc1[nH]2)C(C)=C5CCC(=O)O)c(CCC(=O)OC)c4C)[C@@]1(C)C3=CC=C(C(=O)OC)[C@H]1C(=O)OC`, for which the parasite growth remaining, % of DMSO control (lower = more inhibition) was 5.89%.

On to `CCCCCCCCCCCC(CC1OC(=O)C1CCCCCC)OC(=O)C(CC(C)C)NC=O` (configuration not stated), for which the parasite growth remaining, % of DMSO control (lower = more inhibition) was 13.8%.

Take `C[C@H](O)[C@@H]1C(=O)N2C(C(=O)O)=C(S[C@@H]3CN[C@H](CNS(N)(=O)=O)C3)[C@@H](C)[C@@H]12`: the parasite growth remaining, % of DMSO control (lower = more inhibition) is 99.1%.

In the case of `Cc1noc(-c2ccc(CSCCC(=O)O)cc2)c1NC(=O)OC(C)c1ccccc1Cl` (configuration not stated), the parasite growth remaining, % of DMSO control (lower = more inhibition) is 96%.

`Cc1ccc2nc(NCCN)c3ncc(C)n3c2c1`: the parasite growth remaining, % of DMSO control (lower = more inhibition) stood at 41.2%.

On to `N[C@H]1CN(c2c(F)cc3c(=O)c(C(=O)O)cn(C4C[C@@H]4F)c3c2Cl)CC12CC2` (some centres not stated), for which the parasite growth remaining, % of DMSO control (lower = more inhibition) came out at 24.5%.

For the molecule `O=C(C=Cc1ccc(CN(CCO)CCc2c[nH]c3ccccc23)cc1)NO`, the parasite growth remaining, % of DMSO control (lower = more inhibition) was found to be 6.71%.

For the molecule `CC(=O)NC(CS)C(=O)O` (configuration not stated), the parasite growth remaining, % of DMSO control (lower = more inhibition) is 97.9%.

In the case of `COc1cccc2c1C(=O)c1c(O)c3c(c(O)c1C2=O)C[C@@](O)(C(C)=O)C[C@H]3O[C@H]1C[C@H](N)[C@H](O)[C@H](C)O1`, the parasite growth remaining, % of DMSO control (lower = more inhibition) was 5.82%.

As to `Cn1cnc(=N)c2[nH]cnc21`, the parasite growth remaining, % of DMSO control (lower = more inhibition) was 6.87%.

As to `c1cncc(CN2CCC(n3ncc4c(N5CCOCC5)nc(-c5ccc6[nH]ccc6c5)nc43)CC2)c1`, the parasite growth remaining, % of DMSO control (lower = more inhibition) amounted to 6.76%.

`CC(C(C)N1CC(=O)NC(=O)C1)N1CC(=O)NC(=O)C1` (configuration not stated): the parasite growth remaining, % of DMSO control (lower = more inhibition) was found to be 80.3%.

For `CC1=C(C(=O)Nc2cc3cn[nH]c3cc2F)C(c2ccc(Cl)cc2F)N=C(c2ccnc(Cl)c2)N1` (configuration not stated), the parasite growth remaining, % of DMSO control (lower = more inhibition) worked out at 36.2%.

For `CCN(C(=O)c1c(O)c2c(Cl)cccc2n(C)c1=O)c1ccccc1`, the parasite growth remaining, % of DMSO control (lower = more inhibition) is 108%.

Take `O=C(CCCCCCC(=O)Nc1cccnc1)NO`: the parasite growth remaining, % of DMSO control (lower = more inhibition) stood at 7.37%.

`CN1CCCN(C(=O)c2cccc(-c3ccc(C=C4C(=O)Nc5ccc(Cl)cc54)o3)c2)CC1`: the parasite growth remaining, % of DMSO control (lower = more inhibition) was 5.68%.

As for `CCCc1nc(C(C)(C)O)c(C(=O)O)n1Cc1ccc(-c2ccccc2-c2nn[nH]n2)cc1`, the parasite growth remaining, % of DMSO control (lower = more inhibition) came to 93.7%.

With `O=C(NCc1ccccc1)[C@H](Cc1ccccc1)NC(=O)[C@@H]1O[C@@H]1C(=O)NCCc1ccc(O)cc1`, the parasite growth remaining, % of DMSO control (lower = more inhibition) was found to be 44.7%.

For the molecule `CCC[C@@H](C=O)NC(=O)[C@H](CC(C)C)NC(=O)[C@H](CC(C)C)NC(=O)OCc1ccccc1` (Cbz-Leu-Leu-[Nva]-aldehyde), the parasite growth remaining, % of DMSO control (lower = more inhibition) worked out at 6.49%.

Regarding `COc1ccc2c(c1OC)C(=O)OC2[C@H]1c2c(cc3c(c2OC)OCO3)CCN1C` (some centres not stated), the parasite growth remaining, % of DMSO control (lower = more inhibition) is 20.7%.

For the molecule `C=C[C@@H]1CN2CCC1C[C@H]2[C@H](O)c1ccnc2ccc(OC)cc12` (some centres not stated), the parasite growth remaining, % of DMSO control (lower = more inhibition) was 9.84%.

Regarding `COc1ccc(S(=O)(=O)Nc2cccnc2Nc2ccc(O)cc2)cc1`, the parasite growth remaining, % of DMSO control (lower = more inhibition) amounted to 94%.

With `CC(C)(O)[C@H]1CC[C@@](C)([C@H]2[C@@H](O)C[C@@]3(C)[C@@H]4C[C@H](O[C@@H]5O[C@H](CO)[C@@H](O)[C@H](O)[C@@H]5O)[C@H]5C(C)(C)[C@@H](O[C@@H]6OC[C@@H](O)[C@H](O)[C@@H]6O)CC[C@@]56C[C@@]46CC[C@]23C)O1`, the parasite growth remaining, % of DMSO control (lower = more inhibition) worked out at 135%.

`O=C1c2c(O)cccc2[C@@H]([C@@H]2O[C@H](CO)[C@@H](O)[C@H](O)[C@H]2O)c2cc(CO)cc(O)c21`: the parasite growth remaining, % of DMSO control (lower = more inhibition) amounted to 95.6%.

For `CC(O)(C#Cc1ccc2c(c1)N(c1nc(N)ncc1Cl)CC2)c1nccs1` (configuration not stated), the parasite growth remaining, % of DMSO control (lower = more inhibition) stood at 33.4%.

As to `C=CCNc1c(O)cc2c(O)c1C[C@@H](C)C[C@H](OC)[C@@H](O)[C@@H](C)C=C(C)[C@H](OC(N)=O)[C@@H](OC)C=CC=C(C)C(=O)N2`, the parasite growth remaining, % of DMSO control (lower = more inhibition) came out at 6.14%.

As for `c1cc(N[C@@H]2CCNC2)nc(-c2cnc3ccc(-c4cn[nH]c4)cn23)c1`, the parasite growth remaining, % of DMSO control (lower = more inhibition) stood at 8.57%.
